Compound activity: PubChem BioAssay, University of Pittsburgh Molecular Library Screening Center
HIV RNase H inh-1: HIV-1 RT RNase H inhibitors, primary screen, biochemical, fluorescence; Gag-Pol polyprotein (Human immunodeficiency virus type 1 group M subtype B (isolate …; RT-RNase H RNA/DNA duplex cleavage; inhibition, % at 10 µM; hit rate 1.9% among 65,000; in the data active means inhibition above about 50%
HIV RNase H inh-2: HIV-1 RT RNase H inhibitors, retest, confirmation, biochemical | hit rate 39% among 1,000 | Recombinant RT RNase H, fluorescent RNA/DNA duplex cleavage | inhibition, % at 10 µM | AID 651, 2007 | shares compounds with HIV RNase H inh-1; in the data active means inhibition above about 48%; inconclusive means no clear call, values can overlap the other calls
Starred values were filed as active, the others as inactive; ? = inconclusive. The full list was thinned out, with hits kept by preference.

SMILES	HIV RNase H inh-1	others
CCc1c(C)nc(N)n2c(SCC(=O)N3CCCC(C)C3)nnc12 (configuration not stated)	3
COc1ccc(OC)c2sc(N3CCN(c4ccccc4)CC3)nc12	75*	HIV RNase H inh-2=43
CCC(OC(=O)CC1Sc2ccccc2NC1=O)C(=O)NCC1CCCO1 (configuration not stated)	-7
CC1CC(C)CN(c2nc3c(c(=O)[nH]c(=O)n3C)n2CCSc2nc3ccccc3o2)C1 (configuration not stated)	-3
CCOC(=O)c1cc2sccc2n1CC(=O)N1c2ccccc2CC1C (configuration not stated)	57*	HIV RNase H inh-2=?
CCc1ccccc1NC1=NCC(=O)N1C1CCCCC1	83*	HIV RNase H inh-2=20
CCCC(=O)Nc1cccc(NC(=O)CN2CCN(c3ccccc3OC)CC2)c1	-3
CC(=O)NC(CCS(C)(=O)=O)C(=O)Nc1cccc(C(C)=O)c1 (configuration not stated)	-70
CCCC(=O)Nc1ccc(Cl)c(NC(=O)c2ccco2)c1	-3
Cc1ccc(-c2c3c([nH]c(=S)c2C#N)CCCC3)o1	87*	HIV RNase H inh-2=32
CCS(=O)(=O)N1CCN(S(=O)(=O)c2ccc(F)cc2)CC1	-8
Cc1cc(C)c2nc(N3CCCN(C(=O)c4cnccn4)CC3)c(C#N)cc2c1	-18
COC(=O)c1ccccc1NC(=O)c1ccccc1N(C)S(C)(=O)=O	-17
CCOC(=O)Cc1csc(NC(=O)c2cccc(N3C(=O)CCC3=O)c2)n1	-17
Cc1ccc(-n2c(SCC(=O)Nc3ccc4c(c3)OCCO4)nnc2-c2ccco2)cc1	-14
CC1=C(C)C(=O)N(c2ccc(C(=O)O)cc2)C1=O	-4
N#Cc1c(NC(=O)c2ccc(Cn3cc(Br)cn3)o2)sc2c1CCCCCC2	88*	HIV RNase H inh-2=62*
COC(=O)c1ccc(C2CC(=O)NC3=C2C(=O)CCC3)cc1 (configuration not stated)	91*	HIV RNase H inh-2=38
CCCCN1C(=O)c2ccc(C(=O)NC3=NCCS3)cc2C1=O	-7
COC(=O)c1cccc(NC(=O)CSc2nnc(C)n2Cc2ccccc2)c1	-12
Clc1ccccc1-c1nnc2sc(-c3ccncc3)nn12	-63
CC(=O)OC(/C(O)=C(\C#N)c1nc2ccccc2[nH]1)c1ccccc1 (configuration not stated)	-4
CCOCCn1c(SC)nc2c1c(=O)[nH]c(=O)n2C	59*	HIV RNase H inh-2=-4
CCc1ccc(NC(=O)CSc2nc3cc(C(=O)OC)ccc3c(=O)n2Cc2ccco2)cc1	59*	HIV RNase H inh-2=57*
CCOC(=O)N1CCN(S(=O)(=O)c2ccc3c(c2)oc(=O)n3C)CC1	7
SMILES	HIV RNase H inh-1	others
Cc1cc(=O)[nH]c(N2CCN(Cc3ccccc3)CC2)n1	0
O=C(CSc1nnc(-c2ccc(F)cc2)o1)N1CCN(C(=O)c2ccco2)CC1	81*	HIV RNase H inh-2=32
C=CCn1c(Cc2cccs2)nnc1SCC(=O)Nc1cccc(OC)c1	73*	HIV RNase H inh-2=42
COC(=O)c1cc(Cl)c(NS(=O)(=O)c2ccccc2)cc1OC	-10
Clc1ccc2nc(N3CCN(c4ccccc4)CC3)sc2c1	12
COC1(OC)N=C(N)C2(C#N)C(c3cccc(Oc4ccccc4)c3)C12C#N (configuration not stated)	-12
COC(=O)Nc1sc2c(c1C(=O)NCc1ccco1)CCCC2	11
O=S(=O)(NCc1cn2ccsc2n1)c1ccc2c(c1)OCCO2	-3
CC1CCN(S(=O)(=O)c2ccc(NC(=O)CN3CCN(c4ccccc4)CC3)cc2)CC1	36
CCc1ccc(C2C(C#N)=C(N)SC(N)=C2C#N)cc1	70*	HIV RNase H inh-2=18
CCOC(=O)Cc1csc(NC(=O)Cc2cccs2)n1	9
Cn1c(=O)c2c(ncn2CC(=O)Nc2ccccc2Sc2ccccc2)n(C)c1=O	39
CCCS(=O)(=O)N1CCN(C(=O)c2cccc(OC)c2)CC1	-10
O=C(Nc1nnc(CC(=O)N2CCOCC2)s1)c1cccs1	-2
O=C1c2oc3ccc(Cl)cc3c(=O)c2C(c2cccc(Br)c2)N1CCO (configuration not stated)	5
O=C(NCCCN1CCN(c2ccccc2F)CC1)Nc1ccc(F)cc1	-3
CS(=O)(=O)N1CCCC(C(=O)NCc2ccc(F)cc2Cl)C1 (configuration not stated)	-3
CCOC(=O)C1CCCN(C(=O)c2cc3ncc(Br)cn3n2)C1 (configuration not stated)	-15
CCN1CCCC1CNC(=O)c1cc(NC(C)=O)c(N(C)C)cc1OC (configuration not stated)	-2
CCc1nnc2sc(-c3ccc(NC(=O)c4ccc5c(c4)OCCO5)cc3)nn12	4
O=C(NCc1ccco1)c1cccc2ccccc12	-4
O=C(c1ncc[nH]1)c1ccccc1C(=O)N1CCOCC1	-1
O=C(NCC12CC3CC(CC(C3)C1)C2)c1cc2n(n1)C(C(F)(F)F)CC(c1ccco1)N2 (configuration not stated)	11
C/C(=N\n1nnnc1Nc1ccccc1)c1ccc(N)cc1	-14
O=C(Cn1cnnn1)Nc1ccccc1Cc1ccccc1	-10
c1ccc(-c2nn3c(C4CCCCC4)nnc3s2)cc1	-6
